PubChem BioAssay AID1508600 (Functional Genomics Laboratory (NCATS/FGL), 2020)
Hit rate of the full screen: of about 53,000 sequences, about 3,700 (7%) were called active. Only a selection was taken, and actives are over-represented in it overall. Unmarked numbers belong to inactive results.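 Rule for the calls: active = gene knockdowns whose robust z-score for IL-1 alpha signal is at least 2 or at most -2, so actives lie on both sides; inactive = the rest.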

Assay: Components of the Cytosolic LPS Sensing Pathway: Gene Identification via Genome-wide siRNA Screen;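 note: robust z of the log signal after scaling to non-targeting control siRNA wells of the plate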
Conditions: RAW264.7 macrophages, IL-1a HTRF, actives lie on both sides, screened at 100 nM (by protocol), cells primed 5 h with Pam3CSK4 first
Method in brief: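 RAW264.7; siRNA 100 nM final, RNAiMAX, 48h 37 degrees C; Pam3CSK4 5 h; LipidA + TransIT-TKO 24 h; IL-1a HTRF; CellTiter-Glo viability; robust z vs negative-control median.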

Sequence | z-score
GGUUAUCCAACCUAGAAUATT against Tmlhe | 0.74
GGCAAACCUGCUUUCAUGGTT against Smc5 | 0.282
GGACACUUCCAAGUAUUGGTT against Tns1 | -2.11 (active)
GGUGUUGGAAGAGAUGCUGTT against Ap3m2 | 0.405
GCUUUAGGUAUGGUCCUAATT against A430072C10Rik | 1.23
GGCUAUGAAUAAACUUUUCTT against Olfr1016 | 0.429
GGAGUGUGUAAAGACAUAATT against Rnase2a | -0.685
CCUGAUCCGAUCAUCAGGATT against Cytip | 0.133
CGUCCAUAGAACAAUUGCATT against Rnase12 | 2.82 (active)
GGCCCAACAUAUAUCAAAUTT against Adck2 | 1.38
CCUGAACUAUAGAUGGAUUTT against Manba | 3.37 (active)
GGGUUUCUGUGAGAGACAATT against Ube2f | 1.01
GGUGGAACCCAAUGACACCTT against Cers5 | 1.21
GGCAAAGUUGUCCUAAGGUTT against Rab27b | 2.54 (active)
GGGCACAAAGAUAUGAAUATT against Lgals3bp | 0.147
GGAACUACAACAGAAACGATT against Cep131 | -1.42
GGAAACUGCAUUCAAGCCATT against Apod | -0.191
GCACUAAUACUAACCAUGGTT against Rhox12 | 0.788
GGGCCACACAGAAAUGGUUTT against Ank1 | 0.994
GGAAUAAAACUUCUGAGAATT against Oog1 | -1.66
CCAGGUGAAUUAAUAGUCUTT against Stk4 | 0.93
GGAGACAUGCAAUGAACUUTT against Ica1l | 1.02
GGAAAUCGUGCGUGGCUACTT against Phpt1 | 1.57
CCCUGAAACCUCGGUGUUUTT against Vmac | 1.34
GGUGGUUUGUGAUGAAAAUTT against Pabpc1 | 2.11 (active)
CCGCAUGAACUUCCUACAGTT against Ugt1a1 | 1.2
GCAAUGUGCACGAUGAUGATT against Pik3cg | -0.79
CCACCUGAAUCAUUACUCATT against Rdh19 | -3.29 (active)
GGUGAAGACUUCCAGAAGGTT against Reg3a | -0.186
CGAAUGACCUCGAUAGCUGTT against Gm5082 | 0.195
